In PubChem BioAssay AID1619 (SRMLSC, 2009):
Hit rate of the full screen: of about 220,000 compounds, about 830 (0.38%) were called active.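 The calls were made as follows: active = compound inhibiting the enzyme by more than half at any dose during confirmatory dose-response retesting; inconclusive = strong single-dose inhibitors picked by rank but not retested; inactive = the rest.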 Not all results are given here. Results with a measured potency or affinity are listed apart.

Target: Leucine aminopeptidase (Plasmodium falciparum (isolate 3D7)) (UniProt Q8IL11)
Assay: P. falciparum M17LAP inhibitors, primary screen, biochemical, fluorogenic H-Leu-NHMec substrate, 1536-well (AID 1619);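 also: plate controls were full reaction with DMSO carrier for no effect and no enzyme background for full effect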
Conditions: recombinant M17LAP, H-Leu-NHMec fluorogenic kinetic assay; at 30 µM; stronger effect = higher value

Sequence of Leucine aminopeptidase (Plasmodium falciparum (isolate 3D7)) (Q8IL11 whole entry, looked up): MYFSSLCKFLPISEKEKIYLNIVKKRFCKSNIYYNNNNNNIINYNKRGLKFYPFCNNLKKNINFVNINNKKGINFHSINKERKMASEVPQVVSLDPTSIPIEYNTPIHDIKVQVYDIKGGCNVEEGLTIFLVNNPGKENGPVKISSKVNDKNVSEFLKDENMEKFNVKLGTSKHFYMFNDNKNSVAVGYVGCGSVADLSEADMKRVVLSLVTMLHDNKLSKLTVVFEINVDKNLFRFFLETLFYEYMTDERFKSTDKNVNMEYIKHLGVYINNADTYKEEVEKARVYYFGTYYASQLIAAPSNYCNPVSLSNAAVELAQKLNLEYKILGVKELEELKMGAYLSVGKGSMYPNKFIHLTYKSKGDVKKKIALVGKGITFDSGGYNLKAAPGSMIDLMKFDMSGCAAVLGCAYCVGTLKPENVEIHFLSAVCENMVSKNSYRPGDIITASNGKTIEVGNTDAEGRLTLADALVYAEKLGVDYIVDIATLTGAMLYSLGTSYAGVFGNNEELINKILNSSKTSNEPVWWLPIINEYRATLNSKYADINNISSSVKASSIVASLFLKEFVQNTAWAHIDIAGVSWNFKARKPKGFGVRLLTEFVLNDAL

inhibition, inactive:
Cc1ccc(-c2nnc(SCC(=O)N/N=C/c3c(C)nn(-c4ccccc4)c3C)n2-c2ccccc2)cc1 -0.81%
CC(Sc1ccc(Cl)cc1)C(=O)Nc1ccc(S(=O)(=O)N2CCOCC2)cc1 (stereo not given) 1.19%
CC(Sc1ccccc1)C(=O)Nc1ccc(S(=O)(=O)N2CCOCC2)cc1 (stereo not given) 11.8%
CCc1ccccc1NC(=O)C1C(c2ccccc2)C1(Cl)Cl (stereo not given) -8.78%
O=C(Nc1ccccc1NC(=O)c1c(F)c(F)c(F)c(F)c1F)c1c(F)c(F)c(F)c(F)c1F 8.25%
CC(C)N(Cc1nc(-c2ccc3c(c2)OCO3)no1)Cc1nccn1C -7%
Cc1[nH]nc2c1C1(CCN(Cc3ccccc3)CC1)C(C#N)=C(N)O2 42.9%
CC(C)c1[nH]nc2c1C1(CCN(Cc3ccccc3)CC1)C(C#N)=C(N)O2 30.2%
Cc1sc(NC(=O)c2cccc([N+](=O)[O-])c2)c(C(N)=O)c1-c1ccc(C(C)(C)C)cc1 6.91%
Cc1csc(NC(=O)[C@@H]2CCCN2C(=O)c2cccs2)n1 -1.96%
CC1=C(C(=O)OCc2ccccc2)C(c2ccc(Cl)cc2Cl)NC(=O)N1CCCC(=O)O (stereo not given) 0.51%
CC1=C(C(=O)OCc2ccccc2)C(c2ccc(Cl)cc2)NC(=O)N1CCCCCC(=O)O (stereo not given) 47.3%
N#Cc1ccc(C(=O)CSc2n[nH]c(=O)n2Cc2ccco2)cc1 -0.26%
COc1ccc(Cc2nnc(NS(C)(=O)=O)s2)cc1 11.1%
COc1ccc(Cc2nnc(NS(=O)(=O)c3ccccc3)s2)cc1 52.4%
Cc1cccc(Oc2ccc(NC(=O)c3ccccc3C(=O)O)cc2)c1 2.06%
COc1ccc(NC(=O)c2cccs2)cc1 -8.71%
O=C(O)COc1ccc(NC(=O)c2cccs2)cc1 16.1%
O=C(Nc1cccc(Oc2ccc(C(=O)O)c(C(=O)O)c2)c1)c1ccc(-c2ccccc2)cc1 38.5%
CC(=O)Nc1ccccc1N(CC(O)Cn1c2ccccc2c2ccccc21)S(=O)(=O)c1ccc(C)cc1 (stereo not given) 11.1%
CC(=O)CSc1nnc(Cc2ccc3c(c2)OCO3)o1 -2.53%
Cc1ccc(NC(=O)CN2C(=O)N/C(=C/c3ccc(C)o3)C2=O)cc1 71.1%
Cc1ccc(NC(=O)CN2C(=O)N/C(=C/c3ccc(C)s3)C2=O)cc1 -4%
CCn1cc(C(=O)OCC(=O)N2C(C)CCCC2C)c(=O)c2ccc(C)nc21 (stereo not given) 0.44%
CCSc1nc(O)c(C2OC(=O)c3c2ccc(OC)c3OC)c(=O)n1CC (stereo not given) 41.4%
CCCSc1nc(O)c(C2OC(=O)c3c2ccc(OC)c3OC)c(=O)n1-c1ccccc1 (stereo not given) 31.4%
CCCCSc1nc(O)c(C2OC(=O)c3c2ccc(OC)c3OC)c(=O)n1-c1ccccc1 (stereo not given) 32%
CCCCSc1nc(O)c(C2OC(=O)c3c2ccc(OC)c3OC)c(=O)n1C (stereo not given) 44.3%
CC1=CCC2C(=O)N(c3ccc(Br)cc3C)C(=O)C2C1 (stereo not given) -2.62%
COc1cc(C(=O)O)cc(NC(=O)c2cccs2)c1OC 27%
CC(NS(=O)(=O)c1ccccc1)C(c1cccs1)N1CCOCC1 (stereo not given) 3.6%
CCOc1ncccc1C(=O)OCC(=O)NCc1ccc2c(c1)OCO2 -8.27%
O=C(COC(=O)c1cccc(S(=O)(=O)N2CCOCC2)c1)Nc1ncc(C(F)(F)F)cc1Cl 4.29%
C/C(CC(=O)Nc1cc(C)ccn1)=N\NC(=O)C(=O)Nc1cccc(C)c1 17.6%
C/C(CC(=O)Nc1cc(C)ccn1)=N\NC(=O)c1cccc(C)c1 36.6%
c1ccc(CSc2ncnc3c2cnn3-c2ccccc2)cc1 6.75%
CC(=O)CSc1ncnc2c1cnn2-c1ccccc1 -3.85%
O=C(O)c1cccc(-n2cccc2/C=C2\NC(=O)N(Cc3ccc(F)cc3)C2=O)c1 14.1%
O=C1N/C(=C/c2cccn2-c2ccccc2)C(=O)N1Cc1ccccc1F 2.46%
COc1ccc(C(=O)OCC(=O)Nc2nc3c(F)c(F)c(F)cc3s2)cc1OC -4.12%
CCOc1ccccc1OCC(=O)Nc1nnc(COC)s1 -14%
COc1ccc(-c2cn(-c3cccc(C)c3)c(=O)[nH]2)cc1OC 12.5%
COc1ccc(-c2c[nH]c(=O)[nH]c2=O)cc1OC 7.18%
COc1ccc(-c2cc(=O)[nH]c(=O)[nH]2)cc1 6.04%
COc1cccc(-c2cc(=O)[nH][nH]2)c1 -0.06%
Cn1nc(-c2ccc(NCCO)c([N+](=O)[O-])c2)c2ccccc2c1=O -6.44%
Cc1nn(-c2ccccn2)c(N)c1N=O 13.8%
O=C(CN1C2=NCCCN2c2ccccc21)c1cccs1 -10.1%
CCN1C(=O)/C(=C/c2cccs2)SC1=Nc1ccc(OC)cc1 -1.72%
COc1ccc(OCC(=O)Nc2cccc(C(=O)Nc3ccccc3C(=O)O)c2)cc1 37%
CC(C)c1ccc(OCC(=O)Nc2cccc(C(=O)Nc3ccccc3C(=O)O)c2)cc1 5.28%
Cc1cc2nc(SC(C)C(=O)O)[nH]c2cc1C (stereo not given) 19.5%
CC(Sc1nc2ccccc2[nH]1)C(=O)O (stereo not given) 4.99%
COc1ccc(-n2nc(N)c3c(=O)oc(N(C)C)nc32)cc1 3.39%
COC(=O)c1cccc(CN2C(=O)SC(Nc3ccc(C)cc3)C2=O)c1 (stereo not given) 2.69%
Cc1ccc(NC2SC(=O)N(Cc3cccc(C(=O)O)c3)C2=O)c(C)c1 (stereo not given) -1%
COC(=O)c1cccc(CN2C(=O)SC(Nc3ccccc3)C2=O)c1 (stereo not given) 2.34%
O=C(O)CN1C(=O)SC(Nc2ccccc2)C1=O (stereo not given) 15.1%
Cc1ccc(N(CC(N)=O)C2SC(=O)N(Cc3ccccc3)C2=O)cc1 (stereo not given) 8.98%
NC(=O)CN(c1ccccc1)C1SC(=O)N(Cc2ccccc2)C1=O (stereo not given) -3.19%
